Compound activity (PubChem BioAssay)
Peg3 prom inh = Peg3 promoter-driven luciferase inhibitors, primary screen, cell-based, HeLa, luciferase luminescence; AID 588405, 2011; hit rate 1.7% among 360,000; inhibition, % at 20 µM; HeLa PEG-Prom luciferase reporter, overnight;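 active = inhibition of at least 50% at 20 µM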
KKLEB tox = cytotoxicity in KKLEB CF airway cells, primary screen, cytotoxicity control for CF NF-kB inhibitor project, cell-based, uHTS, fluorescence assay plates; activity change (cytotoxicity), % at 5 µM; hit rate 0.36% among 360,000; AID 602141, 2011; KKLEB CF airway cells viability, ATPlite luminescence, overnight; stronger effect = lower value; cells stimulated with P. aeruginosa culture filtrate;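 active = corrected activity change at or below -50% at 5 µM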
HIF-2a inh = HIF-2a reporter inhibitors, primary screen, luminescence, 786-0 RCC cells. 786-0 RCC cells HIF-2a reporter, luciferase luminescence, overnight. hit rate 0.72% among 360,000. inhibition, % at 18.8 µM;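 active = inhibition of the luminescence signal of 40% or more relative to plate controls, in a single-dose primary screen at 18.75 µM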
CF NFkB inh = inhibitors of PAF-induced NF-kB signaling, primary screen, cell-based, GFP fluorescence, uHTS. KKLEB NF-kB-GFP reporter, GFP fluorescence overnight. inhibition, % at 5 µM. hit rate 0.86% among 360,000. AID 588850, 2011;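 active = at least 50% inhibition at 5 µM, scaled per plate between neutral and stimulator controls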;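 note: PAF is a Pseudomonas aeruginosa culture filtrate used as stimulus; plate controls were PAF-stimulated DMSO wells for no effect and unstimulated DMSO wells for full effect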
C8 TRAIL sens = viability loss with TRAIL in NB7+C8 cells, primary screen, TRAIL sensitizer project, cell-based, ATPlite luminescence; hit rate 1% among 360,000; inhibition (viability loss, TRAIL sensitization), % at 10 µM;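 active = compounds causing at least 50% loss of cell viability in the single-dose screen, relative to plate controls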
PPC-1+TRAIL kill = compounds killing PPC-1 cancer cells with TRAIL present, primary screen, TRAIL potentiator project, ATPLite luminescence, uHTS; PPC-1 cells + TRAIL, ATPLite viability luminescence; cell killing (% activity), % at 4 µM or 5 µM; hit rate 0.41% among 220,000; AID 1443, 2008;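 active = cell killing above 50% in the first pass at 4 µM, then a duplicate retest at 5 µM averaging 50% or more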;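 note: plate controls were cells with TRAIL plus DMSO for no effect and medium-only wells lacking cells for full effect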
Active calls of the source: *; . = no result shown. Shown are actives, neighbours in structure and some others; about 3.1% of the full set was active somewhere.

SMILES	Peg3 prom inh	KKLEB tox	HIF-2a inh	CF NFkB inh	C8 TRAIL sens	PPC-1+TRAIL kill
Cc1c(CN(C)C)c2c(n1Cc1ccccc1)C(=O)c1ccc(Br)cc1-2	67.4*	-24.6	-5.7	6.7	20.1	20.6
CC(O)CNCCCOc1ccc(Cl)cc1C(C)(C)C (stereo not drawn)	80.9*	-10.8	2.2	10.3	6.8	13.8
Cc1ccc(C(=O)N/C(=C/c2ccc(-c3ccc(Br)cc3)o2)C(=O)NC2CCS(=O)(=O)C2)cc1 (stereo not drawn)	-3.8	1.0	0.3	-34.9	-24.2	-6.3
CCCCn1c(N)c(N(CCOC)C(=O)COC(=O)c2ccccc2NCCO)c(=O)[nH]c1=O	8.8	-3.2	5.7	6.8	-6.3	.
CSc1nc(Cl)c(C#N)c(-c2ccc(C)cc2)n1	-60.6	9.9	3.0	3.8	-15.3	11.1
CC(C)c1ccc(OCc2ccc(C(=O)O)o2)cc1	50.9*	-7.3	48.9*	13.4	-4.3	19.5
Cc1coc2c1C(=O)C(=O)c1c-2ccc2c(C)cccc12	45.6	-28.2	-86.8	34.0	53.6*	27.6
CCOc1cc(C(=O)CSc2nnc(CNc3ccc(Cl)cc3)o2)ccc1NC(=O)CC	66.4*	2.1	3.0	4.9	2.3	5.5
CCOC(=O)N1CCN(C(=O)/C=C/c2ccc(C(C)(C)C)cc2)CC1	1.9	-3.0	5.8	3.4	-11.8	.
Cc1ccc(C(=O)NCCCN2CCOCC2)c(C)c1	-20.3	9.2	-45.1	-3.7	13.7	.
COCCCNC1=C(Cl)C(=O)c2ccccc2C1=O	-76.6	18.0	84.3*	-32.7	11.8	6.7
CC(C)CC(N)c1csc(NC(=O)Nc2ccccc2Cc2ccccc2)n1 (stereo not drawn)	85.6*	-9.2	-2.8	-1.7	23.9	.
C[C@H]1[C@H](C)CC[C@]2(C(=O)O)CC[C@]3(C)C(=CC[C@@H]4[C@@]5(C)CC[C@H](O)C(C)(C)[C@@H]5CC[C@]43C)[C@H]12	52.9*	-2.8	5.0	7.4	23.8	14.1
COc1cccc(NC(=O)C2(C)CCN2Cc2cccc(OC)c2F)c1 (stereo not drawn)	7.3	7.2	6.4	7.8	2.1	.
COc1cccc(/C=C/C(=O)c2ccc3c(c2)OCO3)c1OC	-219.3	-15.7	-198.1	5.5	41.2	.
CC(C)=CCC/C(C)=C/CNC(=O)CC1C[C@H](C(=O)N(C(C)C)C(C)C)[C@@]2(C)c3[nH]c4ccccc4c3CCN2C1=O (stereo partly drawn)	89.3*	-4.2	-0.4	16.8	8.1	.
CCN1C(=O)[C@H]2[C@@H](c3ccc(C(F)(F)F)cc3)N[C@]3(CCCN(Cc4ccco4)C3=O)[C@H]2C1=O	-3.5	5.0	2.2	-2.8	-4.4	.
COc1ccc(C(=O)/C=C/Sc2nc3ccccc3o2)cc1	90.8*	-10.0	26.2	54.4*	37.4	14.5
COc1ccc(S(=O)(=O)NCC2CCCO2)cc1NC(=O)c1ccc(Cl)cc1 (stereo not drawn)	13.8	-25.9	10.9	7.7	2.4	.
O=C(O)c1c2c(nc3ccccc13)/C(=C/c1ccc(OC(F)F)cc1)CCC2	-101.4	5.5	-136.0	0.1	1.5	.
Oc1c(Cl)cc(Cl)cc1C=Nc1cc(C(F)(F)F)ccc1N1CCc2ccccc2C1	-140.5	-39.6	-250.9	42.9	53.3*	37.4
N#Cc1nc(-c2ccc(OCc3ccc(Cl)cc3)cc2)oc1N1CCC(C(N)=O)CC1	5.6	-1.3	-52.8	-7.4	-12.9	0.6
Cc1ccc(-n2c(C3CC3c3ccc(Cl)cc3)n[nH]c2=S)cc1 (stereo not drawn)	12.3	15.7	11.5	-6.1	58.7*	-13.6
O=C(Nc1ccc(-c2nc3ccccc3o2)cc1)C1CCCO1 (stereo not drawn)	-141.6	-8.7	-181.1	-11.9	59.4*	-33.2
CCCCN(C(C)=O)c1c(CC)nc2ccc(C(=O)Nc3cccc(OCC(=O)N(C)C)c3)cn12	-11.9	-3.8	-4.8	-24.3	-2.7	.
SMILES	Peg3 prom inh	KKLEB tox	HIF-2a inh	CF NFkB inh	C8 TRAIL sens	PPC-1+TRAIL kill
CCC(CO)Oc1cc(NC(=O)c2ccccc2Cl)c2ncn(C(C)C)c2c1 (stereo not drawn)	15.5	4.9	13.3	-10.3	-13.7	.
COc1ccc2nc(C)cc(SCC(=O)N/N=C/c3ccc(O)c(O)c3)c2c1	10.8	5.9	-40.1	-1.1	5.1	8.3
O=C1/C(=N\S(=O)(=O)c2cccs2)C([n+]2cccc(Cc3ccccc3)c2)=C([O-])c2ccccc21	34.4	-3.4	1.9	56.4*	48.0*	29.6
COc1cccc(C(=O)Nc2nnc(SCC(=O)NC3CC3)s2)c1	-75.4	-0.2	-75.2	-6.6	43.7	.
Cc1ccc(NC(=O)c2ccccc2O)cc1	-301.5	-7.9	-271.1	8.7	52.4*	40.6
O=c1c2c3c(sc2nc(NCCO)n1CCc1ccccc1)CCCCC3	-13.6	-8.5	-67.5	29.3	3.9	20.9
CN(C)CCn1cnc2c(c1=N)C(c1ccccc1)c1ccc3ccccc3c1O2 (stereo not drawn)	108.7*	-10.1	-9.4	9.9	22.1	.
C#CCOCCOCCOCCNc1nc(N2CCN(C(=O)CCCCCCCCCCNC(=O)[C@H](CCCCN)n3cc(C[C@@H](C)CC)nn3)CC2)nc(N2CCN(C(=O)CCCCCCCCCCNC(=O)[C@H](CCCCN)n3cc(C[C@@H](C)CC)nn3)CC2)n1	104.8*	-28.0	23.6	8.6	94.8*	.
CC(C)(C)Cc1c(-c2cccc(Br)c2)nc2ccc(Br)cn12	8.4	3.4	-65.0	-5.8	-3.7	.
CC(C)COCc1ccc(O)c2ncccc12	55.1*	-1.3	21.3	2.0	51.7*	14.0
O=C(COc1cccc(C(F)(F)F)c1)NNC(=O)Cn1c(=O)cnc2ccccc21	-14.5	-10.1	9.1	-14.7	0.6	.
Cc1ccc(NC2=C(N3CCCCC3)C(=O)c3ccccc3C2=O)cc1	3.5	-1.8	-153.6	-2.1	36.5	12.3
COCCCn1cc(CN2CC(N3CCCCC3)CS2(=O)=O)nn1 (stereo not drawn)	.	.	0.3	.	-17.9	.
Cn1c(SCC(=O)N/N=C/c2ccc([N+](=O)[O-])s2)nnc1-c1ccccc1	64.1*	-13.8	16.2	-2.6	31.6	28.3
C=CCn1c(C)cc(C(=O)CSc2nnc3c(Cl)cc(Cl)cn23)c1C	-5.6	-69.7*	-14.3	-6.2	-0.5	-13.8
CCOc1cc(C(=O)OCc2ccc(OC)cc2)ccc1OCC(=O)N1CCOCC1	-4.2	6.2	9.2	-18.4	-5.4	.
O=C(Nc1ccc2c(c1)OCCO2)c1ccc(Br)s1	-122.5	-13.5	-120.9	-15.1	74.0*	60.5*
CCCCN(C)CC(O)Cn1cc(/C=C/C(=O)c2ccc(C)cc2)c2ccccc21 (stereo not drawn)	100.2*	-8.3	-51.6	16.1	28.6	.
COc1ccc(C(=O)Nc2nnc(SCC(=O)NC3CCCC3)s2)c(OC)c1	-115.4	-26.2	-115.0	-25.4	72.3*	.
Cc1ccc(C(=O)c2sc(Nc3ccccc3)c(C#N)c2N)cc1	39.3	-21.6	0.6	22.5	-10.6	13.0
C#Cc1ccc(NC(=O)C2(C)CCN2C(=O)Cc2ccc(C(C)C)cc2)cc1 (stereo not drawn)	-26.5	0.3	10.4	-5.5	52.5*	.
